Screens deposited in PubChem by National Center for Advancing Translational Sciences (NCATS).
NPC1 promoter act – activates the NPC1 promoter. Huh7 NPC1 promoter luciferase reporter, 24 h. Potency, µM (doses to about 9.22 µM), for the others: at the highest dose activation, hits mostly activators. 2.4% of 320,000 active; also: % of control where 0% means no effect; nearly all actives have a fitted effect of over 60% in size
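Huh7 reporter cells (NPC1 promoter driving luciferase) are dosed with compound for 24 h at 37 °C, 5% CO2; luciferase detection reagent is then added and luminescence measured after 10 min at ambient temperature.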
ELG1 genotox – induces genotoxicity in HEK293T cells with luciferase-tagged ELG1; Potency, µM (series often up to 46 µM), for the others: at the highest dose activity change, positive = activation, actives largely listed as activators; HEK293T ELG1-luciferase reporter, luminescence, 16 h; 1.3% of 330,000 active; also: % of control where 0% means no effect; nearly all actives have a fitted effect of over 60% in size
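HEK293T cells expressing luciferase-tagged ELG1 were treated with compound or DMSO for 16 hr at 37°C. Luciferase activity was then read after 30 min with ONE-Glo at room temperature; rising signal flags genetic stress.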
ELG1 repair inh – inhibitors of ELG1-dependent DNA repair in HEK293T cells | HEK293T ELG1-luciferase reporter, luminescence, 16 h; DNA damage induced by 5-fluorouridine | Potency, µM (titrated, usually from 46.1 µM), without a hit: at the top dose activity change, negative = inhibition, usual class: inhibitors | 2.3% of 330,000 active | AID 504467; also: % is scaled to controls: 0 for no effect and ±100 for the full control effect; nearly all actives have a fitted effect of over 55% in size
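DMSO vehicle served as the neutral condition. Each well held 2,000 cells given 5-fluorouridine plus compound; after 16 hr at 37 °C/5% CO2, ONE-Glo was added and luciferase measured 30 min later.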
FLuc modulator – firefly luciferase modulation, counter-screen for miR-21 project; AID 588342; P08659; purified FLuc, Km substrates, luminescence inhibition; Potency, µM (doses to about 57.5 µM), for the others: at the top dose activity change, negative = inhibition, hits mostly inhibitors; 6.9% of 360,000 active;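 also: plate controls were vehicle for no effect and reference inhibitor for full effect; nearly all actives have a fitted effect of over 55% in size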
Target sequence (P08659 whole entry, looked up): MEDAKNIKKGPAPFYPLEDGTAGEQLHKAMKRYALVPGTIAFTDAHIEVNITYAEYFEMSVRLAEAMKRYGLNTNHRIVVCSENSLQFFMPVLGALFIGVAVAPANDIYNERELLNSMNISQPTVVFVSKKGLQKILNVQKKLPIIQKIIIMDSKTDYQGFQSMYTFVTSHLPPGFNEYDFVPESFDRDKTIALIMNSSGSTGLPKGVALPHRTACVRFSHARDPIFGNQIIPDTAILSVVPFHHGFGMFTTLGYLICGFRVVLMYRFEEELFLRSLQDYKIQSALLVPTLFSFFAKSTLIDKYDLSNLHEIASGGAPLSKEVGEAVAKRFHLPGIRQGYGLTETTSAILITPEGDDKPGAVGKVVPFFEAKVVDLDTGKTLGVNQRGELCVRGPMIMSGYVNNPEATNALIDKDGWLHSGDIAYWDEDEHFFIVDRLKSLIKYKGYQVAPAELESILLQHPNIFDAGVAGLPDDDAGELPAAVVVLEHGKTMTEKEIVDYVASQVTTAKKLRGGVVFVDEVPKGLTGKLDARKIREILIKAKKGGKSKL
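Purified P. pyralis luciferase (10nM final) with 10uM D-luciferin and 10uM ATP (Km levels) in 50mM Tris acetate pH 7.5, 10mM Mg acetate, 0.01% Tween-20, 0.05% BSA; qHTS 6-point titration, ~60 µM downward; luminescence read.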
SMN2 splice enh – enhancers of SMN2 splice variant expression; HEK293 SMN2-luciferase splicing reporter, luminescence, 30-36 h; AID 1458; Potency, µM (doses to about 46.1 µM), without a hit: top-dose activity change, positive = activation, actives largely listed as activators; 2.8% of 210,000 active; also: % of control where 0% means no effect; nearly all actives have a fitted effect of over 55% in size
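HEK293 cells carry an SMN2 […]–luciferase reporter in which exon 7 inclusion puts luciferase in frame. Cells were plated 10-12 h before compound addition, then incubated 30-36 h at 37C. ONE-Glo luminescence was read; sodium butyrate at 4.5 mM final served as control.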
Rab9 promoter act – Rab9 promoter activation; Huh7 Rab9 promoter-luciferase reporter, luminescence, 24 h; 2.8% of 320,000 active; Potency, µM (titrated, usually from 9.22 µM), inactives show at the top dose activation, negative = inhibition, most hits filed as activators; also: % of control where 0% means no effect; nearly all actives have a fitted effect of over 60% in size
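Promoter activation is measured as luciferase luminescence in Huh7 cells stably transfected with a Rab9 promoter–luciferase construct, following 24 h compound exposure at 37 °C and 10 min reagent incubation at ambient temperature.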
Active calls of the source: *; [ ] = dose if it differs, or a comment. The list is not random: actives were taken first. Their share in the collection is about 9.2%. Calls follow the shape of the dose curve; as a rule, active = well fitted curve in the direction sought with a large enough effect; inconclusive = small, poorly fitted or top-dose-only effect, or another doubt; inactive = no such curve, though single readings can be large; an effect the other way counts as inactive or inconclusive. Potency is read from the fitted curve at half-maximal effect.

`COc1cc(/C=N/NC(=O)c2ccc3c(c2)OCCO3)c(Br)c(Br)c1O` gave NPC1 promoter act 0.6%, ELG1 genotox 9.4%, ELG1 repair inh inconclusive, FLuc modulator 9.53µM* and Rab9 promoter act -1.0%.
For COc1cc2nc(NCCc3ccccc3)n3nc(-c4cccnc4)nc3c2cc1OC the results were FLuc modulator -4.3% and SMN2 splice enh 0.0%.
O=C(Cc1cccs1)Nc1ccccc1C(=O)O was read as NPC1 promoter act 20.3%, ELG1 genotox inconclusive, ELG1 repair inh inconclusive, FLuc modulator 15.1µM*, SMN2 splice enh 10µM* and Rab9 promoter act inconclusive.
CCn1ccc2cc(S(=O)(=O)N3CCCN(C(=O)Nc4cc(Cl)ccc4C)CC3)ccc21 was read as FLuc modulator -4.6%.
For COc1cc(C(=O)Nc2cccc(-c3nnc(-c4ccco4)o3)c2)ccc1OC(C)=O the results were NPC1 promoter act 0.0%, ELG1 genotox -6.2%, ELG1 repair inh inconclusive, FLuc modulator 15.1µM*, SMN2 splice enh -0.3% and Rab9 promoter act -0.8%.
Screening CN1CCN(c2nc(-c3cccnc3)nc3ccccc23)CC1 returned NPC1 promoter act -3.1%, ELG1 genotox inconclusive, ELG1 repair inh inconclusive, FLuc modulator -1.0%, SMN2 splice enh -7.0% and Rab9 promoter act -7.7%.
`Cc1nc2ccc(NC(=O)Cc3cccc(F)c3)cc2s1` gave NPC1 promoter act 21.2%, ELG1 genotox 12.0%, ELG1 repair inh inconclusive, FLuc modulator 19µM*, SMN2 splice enh 26.8% and Rab9 promoter act 29.9%.
Screening Cn1c(SCc2ccccc2Cl)nnc1-c1cnccn1 returned NPC1 promoter act inconclusive, ELG1 genotox 11.2µM*, ELG1 repair inh inconclusive, FLuc modulator inconclusive, SMN2 splice enh inconclusive and Rab9 promoter act inconclusive.
Cc1cccc(NC(=O)c2sc3nc(-c4ccc(F)cc4)cn3c2C)n1 was read as NPC1 promoter act 3.8%, ELG1 genotox 3.6%, ELG1 repair inh 12.9%, FLuc modulator -14.5%, SMN2 splice enh -25.9% and Rab9 promoter act -1.7%.
Screening CC(C)C[C@@H](CC(=O)N[C@H](CC(=O)N[C@@H]1CCCC[C@H]1C(=O)N[C@H](CC(=O)N[C@@H](CCC(=O)O)CC(=O)O)Cc1ccccc1)C(C)C)NC(=O)[C@@H]1CNCC[C@H]1N returned SMN2 splice enh -0.1%.
`CC(=O)c1ccc2noc(-c3ccccc3)c2c1` gave NPC1 promoter act -3.6%, ELG1 genotox 3.2%, ELG1 repair inh 9.2µM*, FLuc modulator inconclusive and Rab9 promoter act 0.1%.
For O=C(N/N=C/c1c[nH]c2ccccc12)c1cc(-c2ccc(-c3ccccc3)cc2)n[nH]1 the results were NPC1 promoter act 29.8%, ELG1 genotox 13.4%, ELG1 repair inh inconclusive, FLuc modulator 1.35µM*, SMN2 splice enh 24.5% and Rab9 promoter act inconclusive.
Cc1cc(SCC(=O)c2ccccc2)nc(=O)[nH]1 was read as NPC1 promoter act 2.51µM*, ELG1 genotox 12.1%[9.26 µM], ELG1 repair inh inconclusive, FLuc modulator 15.1µM* and Rab9 promoter act 3.98µM*.
`CN(C(=O)c1ccc2c(Cl)c3c(nc2c1)CCC3)c1ccccc1F` gave FLuc modulator inconclusive and SMN2 splice enh -5.1%.
Oc1ccc2ccccc2c1N=Nc1ccccn1 was read as NPC1 promoter act inconclusive, ELG1 genotox 0.7%, ELG1 repair inh inconclusive, FLuc modulator 15.1µM*, SMN2 splice enh -78.6% and Rab9 promoter act -26.9%.
For N#Cc1cc(C#N)c(SCC(=O)N2CC(=O)Nc3ccccc32)nc1N the results were NPC1 promoter act -10.5%, ELG1 genotox -0.3%, ELG1 repair inh 11.6µM*, FLuc modulator -1.2% and Rab9 promoter act 1.5%.
For O=C1Nc2ccccc2O/C1=C\c1ccccc1Br the results were NPC1 promoter act 12.6%, ELG1 genotox -0.4%, ELG1 repair inh 11.3%, FLuc modulator -2.2% and Rab9 promoter act 12.5%.
For CCc1ccc(-n2cc(-c3ccc(F)cc3)[n+]3c2SCCC3)cc1 the results were NPC1 promoter act -32.2%, ELG1 genotox -16.5%, ELG1 repair inh 4.61µM*, FLuc modulator 1.7%, SMN2 splice enh -44.9% and Rab9 promoter act -29.8%.
Screening COc1ccc(-c2csc(NC(=O)CC(NC(C)=O)c3ccccc3)n2)cc1OC (stereo not drawn) returned NPC1 promoter act -4.4%, ELG1 genotox 0.2%, ELG1 repair inh -2.8%, FLuc modulator inconclusive and Rab9 promoter act 0.5%.
CC(Oc1ccccc1)c1nnc(SCC(=O)NC2CC2)n1C (stereo not drawn) was read as NPC1 promoter act 5.1%, ELG1 genotox 13.1%, ELG1 repair inh 24.8%, FLuc modulator -3.6% and Rab9 promoter act 12.2%.
COc1ccc(CNc2ncnc3c2cnn3-c2ccc(Cl)cc2)cc1 was read as FLuc modulator -5.2%.
`Cc1c(C)n(CCc2ccccc2)c2ncnc(NCCO)c12` gave NPC1 promoter act 3.55µM*, ELG1 genotox inconclusive, ELG1 repair inh inconclusive, FLuc modulator 16.9µM* and Rab9 promoter act 1.78µM*.
Screening COc1ccc2cc(CN(CCc3ccccc3)Cc3nnnn3Cc3ccco3)c(=O)[nH]c2c1 returned NPC1 promoter act -2.5%, ELG1 genotox -6.2%, ELG1 repair inh inconclusive, FLuc modulator 1.5%, SMN2 splice enh -8.4% and Rab9 promoter act -0.6%.
For N/C(CC/C(N)=N/O)=N\O the results were SMN2 splice enh -7.8%[9.22 µM].
For O=c1cc(-c2ccc(O)c(O)c2)oc2ccc3ccccc3c12 the results were NPC1 promoter act inconclusive, ELG1 genotox 1.46µM*, ELG1 repair inh inconclusive, FLuc modulator 2.39µM* and Rab9 promoter act 16.5%.
Screening CC1CCCN(C2(O)C(=O)Nc3ccc(Cl)cc32)C1 (stereo not drawn) returned NPC1 promoter act -8.6%, ELG1 genotox -3.4%, ELG1 repair inh -4.5%, FLuc modulator -0.3% and Rab9 promoter act -1.9%.
For NS(=O)(=O)c1ccc(CNC(=O)c2cc(-c3ccccc3)nc3ccccc23)cc1 the results were NPC1 promoter act -3.9%, ELG1 genotox -7.2%, ELG1 repair inh -6.6%, FLuc modulator inconclusive and Rab9 promoter act -1.1%.
